This is one part of a sample in which hits are shown more often than they occur.
IDE exosite FP – insulin-degrading enzyme (human) exo-site inhibition; P14735; hit rate 6.3% among 17,000; z-score at 20 µM; purified IDE, FL-6b probe fluorescence polarization; hits give low values;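 active means z-score of -3 or lower, meaning strong loss of probe binding signal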;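 further: His-tagged human IDE residues 42-1019 made in E. coli with 30 nM FL-6b probe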
Target sequence (P14735 42-1019 limits assumed): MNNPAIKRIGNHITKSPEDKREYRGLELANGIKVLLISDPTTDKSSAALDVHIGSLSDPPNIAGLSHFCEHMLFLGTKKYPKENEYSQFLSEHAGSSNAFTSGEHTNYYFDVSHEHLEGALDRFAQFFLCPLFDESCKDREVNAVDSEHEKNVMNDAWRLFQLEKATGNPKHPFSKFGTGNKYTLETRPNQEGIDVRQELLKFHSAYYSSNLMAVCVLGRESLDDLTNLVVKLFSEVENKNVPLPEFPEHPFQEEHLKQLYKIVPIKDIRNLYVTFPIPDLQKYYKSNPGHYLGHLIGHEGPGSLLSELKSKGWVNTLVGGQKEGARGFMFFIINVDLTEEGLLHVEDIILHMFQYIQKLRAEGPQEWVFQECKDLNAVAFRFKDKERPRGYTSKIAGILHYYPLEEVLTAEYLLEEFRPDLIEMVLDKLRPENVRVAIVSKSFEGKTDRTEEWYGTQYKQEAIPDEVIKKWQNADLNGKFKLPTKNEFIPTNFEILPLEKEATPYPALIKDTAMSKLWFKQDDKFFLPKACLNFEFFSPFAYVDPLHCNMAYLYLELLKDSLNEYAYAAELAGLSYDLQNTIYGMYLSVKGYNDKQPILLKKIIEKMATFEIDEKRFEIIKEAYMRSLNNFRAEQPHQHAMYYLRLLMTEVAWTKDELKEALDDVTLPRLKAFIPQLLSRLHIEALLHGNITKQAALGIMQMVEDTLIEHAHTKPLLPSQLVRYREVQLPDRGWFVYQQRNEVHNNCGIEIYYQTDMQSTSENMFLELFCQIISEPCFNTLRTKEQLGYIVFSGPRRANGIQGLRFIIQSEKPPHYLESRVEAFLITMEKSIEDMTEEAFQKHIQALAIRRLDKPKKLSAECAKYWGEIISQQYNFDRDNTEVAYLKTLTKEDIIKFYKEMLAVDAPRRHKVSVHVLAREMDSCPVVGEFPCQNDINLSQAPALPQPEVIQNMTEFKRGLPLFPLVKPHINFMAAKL
Hits are given with their value; i = inactive.

SMILES | IDE exosite FP
O=C(CN1CCOCC1)N1CCCCN2[C@H](C1)[C@@H](c1ccc(C#Cc3ccccc3)cc1)[C@@H]2CO | -6.6
O=C(c1cnccn1)N1CC(=O)N2[C@H](C1)[C@H](c1ccc(-c3ccccc3)cc1)[C@@H]2CO | i
N#C[C@@H]1[C@@H](c2ccc(-c3cccc(F)c3)cc2)[C@H](CO)N1C(=O)NC1CCCC1 | i
COc1cccc(S(=O)(=O)N2CCCCN3[C@H](C2)[C@@H](c2ccc(-c4cncnc4)cc2)[C@@H]3CO)c1 | i
CCCNC(=O)N(C)C[C@@H]1Oc2cc(C#C[C@@H](C)O)ccc2S(=O)(=O)N([C@@H](C)CO)C[C@H]1C | i
CCCC#Cc1ccc([C@@H]2[C@@H](CO)N3C(=O)CN(S(=O)(=O)Cc4ccccc4)C[C@H]23)cc1 | i
CCS(=O)(=O)N1CC2(C1)[C@@H](c1ccccc1)[C@@H](CO)N2Cc1ccccn1 | i
O=C(C1CCC1)N1CC(=O)N2[C@H](CO)[C@@H](c3ccc(C#CCc4ccccc4)cc3)[C@H]2C1 | i
C/C=C/c1cnc2c(c1)C(=O)N([C@@H](C)CO)C[C@@H](C)[C@H](CN(C)CC1CCOCC1)O2 | i
C/C=C/c1ccc([C@H]2[C@@H](CO)N(C(C)=O)[C@H]2CN(C)C(=O)c2ccccn2)cc1 | i
OC[C@@H]1Nc2ccc(-c3cccc(F)c3)cc2[C@H]2[C@@H]1CCN2Cc1ccc(F)cc1 | i
O=C(C1CCOCC1)N1CC(=O)N2[C@@H](CO)[C@H](c3ccc(/C=C/c4ccccc4)cc3)[C@@H]2C1 | -4.5
OC[C@@H]1[C@H](c2ccc(-c3ccc(F)cc3)cc2)[C@@H]2CN(Cc3ccncc3)CCCCN12 | i
Cc1noc(C)c1NC(=O)N1C[C@@H](O)COC[C@@H]2O[C@@H](CC(=O)N3CCc4ccccc4C3)CC[C@H]21 | i
Cc1cccc(-c2ccc([C@@H]3[C@H]4CN(C(=O)c5cnccn5)CC(=O)N4[C@H]3CO)cc2)c1 | -15.9
CC(C)(O)C#Cc1cccc(-c2nc(C(=O)O)cc3c2[C@@H](CCO)N(S(=O)C(C)(C)C)C3)c1 (stereo not given in full) | i
CN(C[C@@H]1[C@H](c2ccccc2)[C@@H](CO)N1C(=O)C1CC1)C(=O)c1ccccn1 | i
O=C(c1cccc(F)c1)N1CCCCN2[C@H](CO)[C@H](c3ccc(/C=C/c4ccccc4)cc3)[C@H]2C1 | i
O=C(Nc1cccc(F)c1)N1CC(=O)N2[C@H](CO)[C@@H](c3ccc(-c4ccccc4)cc3)[C@@H]2C1 | i
COc1ccccc1C#Cc1ccc([C@@H]2[C@@H](CO)N3CCCCN(C(=O)C4CCC4)C[C@H]23)cc1 | -8.25
O=C(CN1CCOCC1)N1CCCCN2[C@@H](CO)[C@@H](c3ccc(/C=C/c4ccccc4)cc3)[C@@H]2C1 | -10
COc1ccccc1NC(=O)N1CCCCN2[C@@H](CO)[C@H](c3ccc(C#Cc4ccccc4)cc3)[C@@H]2C1 | i
Cc1ccccc1-c1ccc(C2[C@@H]3CN(S(=O)(=O)c4ccccc4)C[C@H]2N3)cc1 (stereo not given in full) | -10.1
N#C[C@H]1[C@@H](c2ccccc2)[C@@H](CO)N1C(=O)Cc1ccccc1 | i
COCC(=O)N(C[C@@H]1N[C@@H](CO)[C@@H]1c1ccc(-c2ccccc2)cc1)C(C)C | i
SMILES | IDE exosite FP
O=C(Nc1ccccc1F)N1CCCCN2[C@@H](CO)[C@H](c3ccc(C#Cc4cccnc4)cc3)[C@@H]2C1 | -4.65
CO[C@@H]1CN(C)C(=O)c2ccc(NS(=O)(=O)CC(F)(F)F)cc2OC[C@@H](C)N(C(=O)NC(C)C)C[C@@H]1C | i
CN1c2ccc(Br)cc2[C@H]2[C@H](CCN2C(=O)C2CCC2)[C@H]1CO | i
CN1CCCCN2[C@H](C1)[C@H](c1ccc(C#CC3(O)CCCC3)cc1)[C@@H]2CO | i
COc1ccccc1-c1ccccc1[C@H]1[C@@H](CO)N(C(=O)C2CC2)[C@H]1C#N | i
O=S(=O)(c1ccccc1F)N1CCCCN2[C@@H](CO)[C@@H](c3ccc(-c4ccccc4)cc3)[C@@H]2C1 | i
O=C(c1ccc(F)cc1)N1CC(=O)N2[C@H](C1)[C@@H](c1ccc(C#CC3CCCCC3)cc1)[C@@H]2CO | i
CNC[C@H]1OCCCC[C@H](C)Oc2ccc(NS(=O)(=O)c3ccc(F)cc3)cc2C(=O)N([C@@H](C)CO)C[C@@H]1C | i
O=C(c1cccnc1)N1CC(=O)N2[C@H](C1)[C@H](c1ccc(/C=C/c3ccccc3)cc1)[C@@H]2CO | -4.5
C/C=C/c1ccc([C@H]2[C@H](CO)N(C(C)=O)[C@H]2CN(C)C(=O)c2ccccn2)cc1 | i
O=C(Nc1ccc(F)cc1)N1CC(=O)N2[C@H](C1)[C@@H](c1ccc(-c3ccc(F)cc3)cc1)[C@@H]2CO | i
O=C(Nc1cc(F)ccc1F)N1CCCCN2[C@H](CO)[C@@H](c3ccc(-c4ccccc4)cc3)[C@@H]2C1 | i
N#C[C@H]1[C@@H](c2ccccc2-c2cccc(F)c2)[C@@H](CO)N1C(=O)CN1CCOCC1 | i
O=C(Nc1ccccc1F)N1CC(=O)N2[C@H](C1)[C@@H](c1ccc(-c3cccnc3)cc1)[C@@H]2CO | i
CCCC#Cc1ccc([C@H]2[C@H](CO)N3CCCCN(S(=O)(=O)c4ccccc4C)C[C@@H]23)cc1 | i
CN(C)CC(=O)N1[C@H](C#N)[C@@H](c2ccc(-c3ccccc3F)cc2)[C@H]1CO | i
O=C(C1CC1)N1CC(=O)N2[C@@H](CO)[C@@H](c3ccc(C#CC4CCCC4)cc3)[C@@H]2C1 | i
O=C(c1ccc(F)cc1)N(CC1CCC1)C[C@@H]1N[C@H](CO)[C@@H]1c1ccccc1 | i
COc1cccc(C(=O)Nc2ccc3c(c2)C(=O)N(C)[C@@H]2CC[C@@H](CC(=O)N[C@@H](C)c4ccccc4)O[C@@H]2CO3)c1 | i
CO[C@H]1CC[C@@H]2CCN(C)C(=O)[C@@H](C)N(C)C(=O)c3cccc(C#N)c3OC[C@H]1O2 | i
COc1ccc(C#Cc2ccc([C@H]3[C@H]4CN(C)CCCCN4[C@H]3CO)cc2)cc1 | i
COc1ccc2c3c([nH]c2c1)[C@@H](CO)N(C(=O)NC(C)C)CC31CCN(C(=O)C2CCCCC2)CC1 | i
CCCNC(=O)N1[C@H](CO)[C@H](c2ccccc2-c2cccc(C)c2)[C@@H]1C#N | i
C/C=C/c1ccc([C@@H]2[C@@H](CO)N3C(=O)CN(C(=O)c4cnccn4)C[C@H]23)cc1 | i
CN(C)C(=O)C[C@H]1C[C@@H]2c3cc(NC(=O)c4cccnc4)ccc3O[C@@H]2[C@H](CO)O1 | i
SMILES | IDE exosite FP
O=C(Cc1ccccn1)N1CC(=O)N2[C@H](C1)[C@@H](c1ccc(C#CC3CC3)cc1)[C@@H]2CO | -3.08
C/C=C/c1ccc([C@@H]2[C@H](CO)N(C(=O)CN(C)C)C23CN(C(=O)C2CCOCC2)C3)cc1 | i
CC(C)CC#Cc1ccc([C@H]2[C@H](CO)N3C(=O)CN(C(=O)NC4CCCCC4)C[C@@H]23)cc1 | i
Cc1cccc(-c2ccc([C@@H]3[C@@H](CO)N4C(=O)CN(C(=O)c5cnccn5)C[C@H]34)cc2)c1 | -7.15
N#C[C@@H]1[C@@H](c2ccccc2C2=CCCC2)[C@H](CO)N1C(=O)NC1CCCCC1 | i
O=C(Cc1ccccn1)N1CC(=O)N2[C@H](C1)[C@H](c1ccc(-c3ccc(F)cc3)cc1)[C@@H]2CO | i
COc1cccc(-c2ccc([C@@H]3[C@@H](CO)N4CCCCN(C(=O)c5ccc(F)cc5)C[C@@H]34)cc2)c1 | i
O=C(c1ccc(F)cc1)N1CC(=O)N2[C@@H](CO)[C@H](c3ccc(-c4ccccc4)cc3)[C@@H]2C1 | i

Source: PubChem BioAssay
